From PubChem BioAssay
Shown are actives, neighbours in structure and some others; about 22% of the full set was active somewhere.
Cycloheximide cs = counter-screen hit for Shiga toxin inhibitors, cycloheximide. cell reporter, cycloheximide protein synthesis inhibition counterscreen. max response, %. actives 12% (n = 300,000); in the data active = max response mostly above about 13%, no sharp cut-off; inactive = mostly below about 14%; note: read at 38.3 µM for the half of the compounds with a filed dose; 0% is about no effect
LmPK inhibitor = inhibitors of Leishmania mexicana pyruvate kinase. purified LmPK, Kinase-Glo ATP luminescence, 1 h. Potency, µM (highest dose often 57.5 µM), for inactives: top-dose activity change, negative = inhibition, actives largely listed as inhibitors. actives 0.37% (n = 290,000). AID 1721; note: potency is the fitted concentration of half-maximal effect; % is set by controls: 0 for no effect and ±100 for the full control effect
Target sequence (Q27686 whole entry, looked up): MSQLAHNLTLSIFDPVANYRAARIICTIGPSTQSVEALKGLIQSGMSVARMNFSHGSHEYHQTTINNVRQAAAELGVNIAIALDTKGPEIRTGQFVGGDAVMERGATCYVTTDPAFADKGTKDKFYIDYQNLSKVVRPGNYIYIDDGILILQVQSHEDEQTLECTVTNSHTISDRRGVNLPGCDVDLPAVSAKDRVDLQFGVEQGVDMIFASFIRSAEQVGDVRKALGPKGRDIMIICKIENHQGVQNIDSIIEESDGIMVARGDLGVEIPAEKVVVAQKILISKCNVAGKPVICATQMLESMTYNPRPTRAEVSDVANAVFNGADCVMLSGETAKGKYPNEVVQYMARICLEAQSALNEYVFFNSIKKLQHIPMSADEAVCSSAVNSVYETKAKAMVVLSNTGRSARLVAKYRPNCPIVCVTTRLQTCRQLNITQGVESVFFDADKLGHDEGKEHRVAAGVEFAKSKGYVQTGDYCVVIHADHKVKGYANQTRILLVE
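ATP generated from ADP (0.1 mM) and PEP (0.5 mM) by 0.1 nM LmPK over 1 h at room temperature (pH 7.2 imidazole buffer) was detected by coupled luciferase luminescence. Values were normalized to uninhibited and no-enzyme wells.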
Pf growth 48h = P. falciparum growth inhibition at 48 hours (one generation); actives 5.9% (n = 310,000); P. falciparum luciferase growth in erythrocytes, 48 h; Potency, µM (series often up to 28.7 µM), without a hit: top-dose activity change, negative = inhibition, usual class: inhibitors; AID 504832; note: potency is the fitted concentration of half-maximal effect; % is set by controls: 0 for no effect and ±100 for the full control effect
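A one-generation exposure of luciferase-tagged malaria parasites in RPMI 1640/Albumax erythrocyte culture, 37 C and 5% CO2. Inhibition is inferred from decreased luminescence after adding detection reagent.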
Shiga toxin inh = blocks Shiga toxin action in Vero cells; Vero cells, Shiga toxin protein synthesis inhibition reporter; inhibition, % at 38.7 µM; actives 9.2% (n = 290,000); in the data active = inhibition mostly above about 28%, no sharp cut-off; inactive = mostly below about 43%; note: 0% is about no effect
Pf growth 96h = inhibits malaria parasite growth, 96 h. actives 6.9% (n = 320,000). Potency, µM (doses to about 28.7 µM), for the others: at the highest dose activity change, negative = inhibition, usual class: inhibitors. P. falciparum luciferase reporter growth, 96 h; note: potency is the fitted concentration of half-maximal effect; % is set by controls: 0 for no effect and ±100 for the full control effect
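P. falciparum expressing integrated firefly luciferase grown in erythrocytes (2% hematocrit, 0.05% parasitemia final) with compounds for 96 hours at 37 C, 5% CO2. Growth inhibition read as loss of luminescence after adding luciferase detection reagent.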
The depositor's hits bear a star; i = inactive; ? = inconclusive; / = not tested or not shown; + = active, no number. Unless noted, calls come from the whole dose curve; as a rule, active = well fitted inhibition curve with a large enough effect; inconclusive = small, poorly fitted or top-dose-only effect, or another doubt; inactive = no such curve, though single readings can be large or run the other way.

SMILES	Cycloheximide cs	LmPK inhibitor	Pf growth 48h	Shiga toxin inh	Pf growth 96h
O=C(NCCc1ccc(F)cc1)Nc1ccccc1	30*	-1%	4%	31*	?
O=C(/C=C/Nc1ccc(F)cc1Br)c1ccccc1	39*	?	54%	40*	2%
CCS(=O)(=O)N1CCN(c2ccc(C(=O)NC34CC5CC(CC(C5)C3)C4)cc2[N+](=O)[O-])CC1	-2	0%	5.9µM*	-3	5.9µM*
CC(C)N(Cc1ccc(F)cc1)C(=O)c1cc2ccccc2oc1=O	43*	8%	7%	55*	0%
Cc1cccc(N2CCN(C(=O)CN3C(=O)NC4(CCCCCC4)C3=O)CC2)c1C	/	/	-4%	/	?
COCCNC(=O)CN(Cc1ccc(Cl)cc1)S(C)(=O)=O	-1	3%	15%	-19	/
CCOC(=O)N1CCN(C(=O)CSc2ccc(C(=O)OC)cc2[N+](=O)[O-])CC1	-2	2%	-19%	-17	4.7µM*
CCCCc1c(C)nc2ccccc2c1SCCC(=O)O	3	-1%	?	18	16%
CC/C(C)=N/Nc1nc2c(c(=O)[nH]c(=O)n2C)n1Cc1ccccc1	-7	-11%	?	1	?
CCN(CC)CCn1c(NC(=O)c2ccc(C(F)(F)F)cc2)nc2ccccc21	-3	2%	-8%	-10	?
CCc1nnc(NC(=O)c2ccc(S(=O)(=O)N(C)Cc3ccccc3)cc2)o1	-4	11%	7%	-16	1%
O=C(NCc1ccco1)c1cc(-c2ccncc2)nc2ccccc12	-6	4%	2.1µM*	-16	?
O=C(N/N=C/c1cn(Cc2ccccc2)c2ccccc12)c1cccnc1	8	-6%	?	14	15%
COc1ccc(C(=O)Nc2ccc3c(c2)OCCO3)cc1[N+](=O)[O-]	18*	0%	70%	31*	?
CC1CCN(S(=O)(=O)c2ccc(C(=O)NCc3ccc4c(c3)OCO4)cc2)CC1	-1	6%	4%	-14	/
Cc1cc(Nc2ccc3ccccc3c2)n2ncnc2n1	21	-1%	0.13µM*	46	-6%
O=C(CSc1nnc2c(n1)[nH]c1ccc(F)cc12)NC1CC1	-4	0%	21%	14	3.3µM*
Cn1nnnc1SCC(=O)N1c2ccccc2Sc2ccccc21	-2	-1%	-18%	-36	?
O=C(N/N=C/c1cccc(Cl)c1)c1c(O)c2c([nH]c1=O)CCCC2	18*	2%	176%	47	162%
Cc1ccc2nc(-c3ccc(NS(C)(=O)=O)cc3)cc(-c3ccccc3)c2c1	-4	3%	?	-18	?
CC(=O)NC(Cc1ccccc1)C(=O)NC(Cc1ccccc1)C(=O)O (stereo not drawn)	-1	2%	-1%	-2	61%
CCC(C)n1c(SCC(=O)Nc2cc(C)on2)nc2ccccc2c1=O (stereo not drawn)	-2	2%	?	-16	?
CCCCc1nnc2c(N(C)S(=O)(=O)c3ccccc3)nc3ccccc3n12	4	0%	?	13	-14%
Cc1c(Cl)ccc2c(C(=O)NC(C)c3ccncc3)cc(-c3ccncc3)nc12 (stereo not drawn)	-1	-2%	4.1µM*	4	-2%
COC(=O)C1C[C@@H]2C3=C(C(=O)[C@@](C)(NC(=O)c4ccccc4)C3[C@H](C(=O)OC)C1)[C@H](C)n1c(=O)n(-c3ccccc3)c(=O)n12 (stereo partly drawn)	11	/	/	31	/
SMILES	Cycloheximide cs	LmPK inhibitor	Pf growth 48h	Shiga toxin inh	Pf growth 96h
Cc1c(C(=O)N(Cc2ccccc2)C2CCS(=O)(=O)C2)oc2ccccc12 (stereo not drawn)	-1	0%	14%	-2	0%
CCOc1ccc(S(=O)(=O)N2CCCC(C(=O)NCCN3CCOCC3)C2)cc1Cl (stereo not drawn)	-5	-1%	-20%	-7	-2%
Cc1ccc(OCCn2c(=S)[nH]c3ccccc32)c(C(C)C)c1	0	4%	12µM*	-5	46%
O=C(O)c1ccc(Cl)c(S(=O)(=O)Nc2ccccc2C(=O)Nc2ccc(Cl)cc2)c1	1	-1%	35%	56	27%
CC(C)c1nnc(SCC(=O)NC(C)(C)C)n1C	-2	-1%	27%	18	?
Cc1ccsc1/C=C(\C(=O)c1ccc(OC(C)C)cc1)c1nc2ccccc2o1	122*	6%	?	+	?
COC(=O)c1sccc1NC(=O)c1ccc2c(c1)OCO2	7	1%	26%	-8	/
COc1ccc(CCNc2nc(=S)[nH]c3cc(OC)c(OC)cc23)cc1OC	-3	2%	?	-17	?
CCOC(=O)c1c(S(=O)(=O)NCC(=O)Nc2cccc(C)n2)c(C)n(C)c1C	11	1%	-9%	-1	0%
CCn1c(SCc2nnc(-c3ccccc3)o2)nc2c1c(=O)n(C)c(=O)n2C	-1	-3%	9%	26	6.6µM*
CC(C)CSc1nnc2c3ccccc3n(C)c2n1	34*	-1%	122%	/	6.6µM*
CCc1cccc(NC(=O)Cn2c(=O)c3cccn3c3ccccc32)c1	-4	-11%	10%	-5	1%
O=C(N/N=C/c1cccc(O)c1)c1cc(-c2ccc3c(c2)OCO3)n[nH]1	10*	-1%	15%	12	-16%
NS(=O)(=O)c1ccc(N=Nc2c(=O)[nH]n3c(=O)c4c([nH]c23)CCCC4)cc1	-3	-10%	?	7	2.3µM*
Nn1c(Cc2ccccc2)nc2sc3c(c2c1=O)CCC3	2	7%	-6%	-19	10%
O=C(NC(Nc1ncccn1)C(=O)c1ccccc1)c1ccccc1 (stereo not drawn)	22	-1%	37%	26	-11%
CC(=O)c1ccc(N2CCN(C(=O)CCCc3nc4ccccc4s3)CC2)cc1	-1	4%	?	12	?
C#CCOCCOCCOCCNc1nc(N2CCN(C(=O)[C@H]([C@@H](C)O)n3cc(CCCCN)nn3)CC2)nc(N2CCN(C(=O)[C@H]([C@@H](C)CC)n3cc(CCCN=C(N)N)nn3)CC2)n1	-4	0%	?	-6	4.7µM*
COc1ccc(-c2oc3ccccc3c2C(=O)Oc2ccccc2)cc1	-1	1%	69%	1	?
CCOC(=O)C1=C(C)N2C(=C(C#N)[C@@H]1c1ccc(C(=O)OC)cc1)SC[C@@]2(O)C(C)(C)C	10	6%	13µM*	-4	/
Cc1nc(-c2ccccc2)sc1-c1ccnn1C	35*	-6%	i	81*	414%
CC(C)Nc1nc(NC2CCCC2)nc(N2CCOCC2)n1	/	/	?	/	5.2µM*
O=C(NNC(=O)c1ccc(O)c(Cl)c1)c1cccc(S(=O)(=O)N2CCOCC2)c1	/	/	-1%	/	38%
Cc1nnc(SCc2cc(=O)oc3cc(O)ccc23)n1Cc1ccccc1	0	1%	?	13	2.1µM*
